Usually AC50 stands for the concentration giving half of the maximal activity seen.

Activity calls are given as the source filed them. The calls were made as follows: active = hit-call score of the fitted dose curve at least 0.9, where 1 is the maximum; inactive = score below 0.9.

The nature of assay [1]: ATG_E_Box_CIS: Attagene CIS-FACTORIAL HepG2 Assay for human Enhancer Box (E-box) (AID 2282936). The note with it: HepG2 E-box cis-reporter transcription, actives raise or lower the signal. A digest of the protocol: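 Fluorescent reporter fragments separated by capillary electrophoresis gave the signal; mRNA came from HepG2 cells transfected with cis-element reporters and treated 24 h. Curves fitted bidirectionally relative to DMSO controls.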

Assay [2] in a line: ATG_M_61_CIS: Attagene CIS-FACTORIAL HepG2 Assay for M61 Transcription Factor (Internal Marker) (AID 2282937). The note with it: HepG2 Attagene CIS-FACTORIAL M61 internal marker reporter; actives raise or lower the signal. The method, boiled down: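 Readout is reporter mRNA by RT-PCR, fluorescent primer extension and capillary electrophoresis, with gain or loss fitted relative to DMSO. Transfected HepG2 cells carrying endogenous-TF-driven cis reporters were exposed to chemicals for 24 hours.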

The nature of assay [3]: ATG_EGR_CIS: Attagene CIS-FACTORIAL HepG2 Assay for human Early Growth Response 1 (EGR1) (AID 2282938). Particulars: HepG2 Attagene CIS-FACTORIAL EGR reporter mRNA; actives raise or lower the signal. The method, boiled down:
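After 24 h compound exposure, RNA from reporter-transfected HepG2 cells was reverse-transcribed, PCR-amplified, fluorescently labelled and resolved by capillary electrophoresis. EGR1 reporter transcript changes, up or down, were fitted against DMSO, reflecting endogenous transcription-factor activity.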

A short description of assay [4]: ATG_M_19_CIS: Attagene CIS-FACTORIAL HepG2 Assay for M19 Transcription Factor (Internal Marker) (AID 2282939). The note with it: HepG2 Attagene CIS-FACTORIAL M19 internal marker reporter; actives raise or lower the signal. A digest of the protocol:
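HepG2, MRTU transient transfection, 24 h dosing. Total RNA → RT-PCR → 6-FAM primer extension → HpaI digest → CE fluorescence. Bidirectional curve fit, DMSO negative control.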

Assay [5] can be described thus: ATG_Ets_CIS: Attagene CIS-FACTORIAL HepG2 Assay for human Erythroblast Transformation Specific (ETS) (AID 2282941). The note with it: HepG2 ETS cis-reporter transcription, actives raise or lower the signal. The method, boiled down:
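Bidirectional fit versus DMSO of reporter mRNA signal, detected by RT-PCR and capillary electrophoresis in HepG2 cells transiently transfected with cis-element reporters and dosed 24 h.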

Assay [6] deals with Hepatocyte nuclear factor 3-beta (Homo sapiens) (UniProt Q9Y261). The experiment in a line: ATG_FoxA2_CIS: Attagene CIS-FACTORIAL HepG2 Assay for human Forkhead box A2 (FOXA2) (AID 2282942). Particulars: HepG2 cis-reporter transcription factor activity, 24 h; actives raise or lower the signal. A digest of the protocol: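 Endogenous transcription factor activity is captured via cis-element-driven reporter transcripts in transfected HepG2. Total RNA taken at 24 h post-dosing; labelled RT-PCR products resolved by capillary electrophoresis. Gain or loss fitted versus DMSO.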

Assay [7] in a line: ATG_FoxO_CIS: Attagene CIS-FACTORIAL HepG2 Assay for human Forkhead box O (FoxO) (AID 2282943). Particulars: HepG2 Attagene cis-reporter, FoxO element, mRNA; actives raise or lower the signal. The method, boiled down: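 HepG2, transient MRTU transfection (cis element, endogenous TFs). Dose 24 h. TriZol RNA → oligo(dT) RT → PCR → 6-FAM primer extension → HpaI cut → CE. Gain/loss vs DMSO.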

The nature of assay [8]: ATG_GATA_CIS: Attagene CIS-FACTORIAL HepG2 Assay for human GATA Binding Protein (AID 2282944). Particulars: HepG2 GATA cis-element reporter, Attagene multiplex mRNA; actives raise or lower the signal. The method, boiled down: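 Cells: HepG2, transiently transfected with cis-regulated reporter transcription units. Exposure: 24 h. Detection: RT-PCR plus capillary electrophoresis of FAM-labeled fragments. Analysis: bidirectional, DMSO as baseline.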

Assay [9] in a line: ATG_GLI_CIS: Attagene CIS-FACTORIAL HepG2 Assay for human Zinc Finger Protein GLI1 (AID 2282945). The note with it: HepG2, Attagene cis-factorial reporter mRNA, GLI element; actives raise or lower the signal. A digest of the protocol:
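Bidirectional curve fits relative to DMSO, using reporter mRNA levels from RT-PCR plus capillary electrophoresis. Cells were HepG2 transiently carrying cis-regulated reporter constructs, harvested 24 h after dosing.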

Assay [10] has as its target Bile acid receptor (Homo sapiens) (UniProt Q96RI1). The experiment in a line: ATG_IR1_CIS: Attagene CIS-FACTORIAL HepG2 Assay for human Nuclear Receptor Subfamily 1 Group H Member 4 (NR1H4), IR1 submotif (AID 2282946). The note with it: IR1 reporter transcription, actives raise or lower the signal. The method, boiled down: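 HepG2 cells transiently transfected with multiplexed cis-element reporter units read endogenous transcription factor activity. After 24 h compound exposure, reporter mRNA was quantified by RT-PCR, fluorescent labelling, HpaI digestion and capillary electrophoresis; bidirectional fitting versus DMSO baseline.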

The nature of assay [11]: ATG_GRE_CIS: Attagene CIS-FACTORIAL HepG2 Assay for human Glucocorticoid Response Elements (GRE) (AID 2282947). The note with it: HepG2 GRE cis-reporter, Attagene multiplex mRNA; actives raise or lower the signal. The method, boiled down:
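Multiplexed cis-reporter mRNA induction, HepG2, 24 h post-dose. RT-PCR, FAM-labelled, HpaI-digested amplicons by CE. Bidirectional fit vs DMSO.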

Assay [12] in a line: ATG_M_32_CIS: Attagene CIS-FACTORIAL HepG2 Assay for M32 Transcription Factor (Internal Marker) (AID 2282949).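 Also: background control marker of the multiplexed CIS panel rather than a real target.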 The note with it: HepG2 Attagene cis-factorial M32 reporter, mRNA; actives raise or lower the signal. The method, boiled down: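 Using DMSO as baseline, bidirectional curve fits were applied to reporter mRNA signals. These came from transiently transfected HepG2 cells exposed for 24 h, with RNA analysed by RT-PCR, FAM primer extension, HpaI digestion and CE.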

Assay [13] is described as follows: ATG_M_06_CIS: Attagene CIS-FACTORIAL HepG2 Assay for M06 Transcription Factor (Internal Marker) (AID 2282950). The note with it: HepG2 Attagene CIS-FACTORIAL M06 internal marker reporter; actives raise or lower the signal. The method, boiled down:
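Measured 24 h post-dosing in transiently transfected HepG2 cells, this internal-marker endpoint reports reporter mRNA via RT-PCR with fluorescent primer extension and capillary electrophoresis. DMSO served as negative control and baseline for bidirectional fitting.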

The target in assay [14] is Hepatocyte nuclear factor 6 (Homo sapiens) (UniProt Q9UBC0). The experiment in a line: ATG_HNF6_CIS: Attagene CIS-FACTORIAL HepG2 Assay for human Hepatocyte Nuclear Factor 6 (HNF6) (AID 2282952). The note with it: HepG2 Attagene cis-factorial HNF6 reporter transcription; actives raise or lower the signal. The method, boiled down: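 Twenty-four-hour chemical treatment of reporter-transfected HepG2 cells precedes RNA isolation, DNase-treated reverse transcription and PCR of reporter sequences. Labelled fragments are sized by capillary electrophoresis and fitted bidirectionally versus DMSO.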

Assay [15] in a line: ATG_MRE_CIS: Attagene CIS-FACTORIAL HepG2 Assay for human Metal Responsive Element (MRE) (AID 2282954). The note with it: HepG2 MRE cis-reporter transcription, Attagene multiplex; actives raise or lower the signal. A digest of the protocol: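 Multiplexed cis-reporter assay in human HepG2 liver cells, 24 h incubation with test chemical. Reporter transcripts measured by RT-PCR and capillary electrophoresis; values from bidirectional curve fitting versus DMSO.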

Assay [16] addresses Hypoxia-inducible factor 1-alpha (Homo sapiens) (UniProt Q16665). The experiment in a line: ATG_HIF1a_CIS: Attagene CIS-FACTORIAL HepG2 Assay for human Hypoxia Inducible Factor 1 (HIF1A) (AID 2282951). Particulars: HepG2 Attagene cis-factorial HIF1a reporter transcription; actives raise or lower the signal. A digest of the protocol: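 Activity is fitted in both directions relative to DMSO. Reporter transcripts are read by RT-PCR, fluorescent primer extension and capillary electrophoresis after 24 h chemical treatment. The cells are HepG2 carrying transiently transfected cis-element-driven reporter units responding to endogenous factors.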

For assay [17], the target named is Heat shock factor protein 1 (Homo sapiens) (UniProt Q00613). The experiment in a line: ATG_HSE_CIS: Attagene CIS-FACTORIAL HepG2 Assay for human Heat Shock Transcription Factor 1 (HSE) (AID 2282953). Particulars: HepG2 HSE cis-reporter, Attagene RNA transcription; actives raise or lower the signal. The method, boiled down:
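Reporter mRNA induction in HepG2 is measured 24 h after dosing, using transiently transfected multiplexed cis-regulated reporter units. Signal comes from capillary electrophoresis of labelled RT-PCR products, with DMSO as negative control.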

Assay [18] in a line: ATG_PBREM_CIS: Attagene CIS-FACTORIAL HepG2 Assay for human Phenobarbital-responsive Enhancer Module (PBREM) (AID 2282955). Particulars: HepG2 PBREM cis-reporter, Attagene multiplexed transcription; actives raise or lower the signal. A digest of the protocol:
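Endogenous transcription factor activity was read from reporter transcripts in transiently transfected human HepG2 liver cells after 24 h dosing. RT-PCR products were fluorescently labelled, HpaI-cut and sized by capillary electrophoresis; activity fitted bidirectionally against DMSO baseline.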

The nature of assay [19]: ATG_ISRE_CIS: Attagene CIS-FACTORIAL HepG2 Assay for human Interferon Regulatory Factor 1 (IRF1) binding to an Interferon-Stimulated Response Element (ISRE) (AID 2282948). Particulars: HepG2 ISRE cis-reporter (Attagene), mRNA transcription readout; actives raise or lower the signal. The method, boiled down: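 Uses HepG2 liver cells transfected with cis-regulated reporters and measures mRNA 24 h post-dosing through RT-PCR, primer-extension labelling and capillary electrophoresis, with DMSO as negative control.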

A short description of assay [20]: ATG_ERE_CIS: Attagene CIS-FACTORIAL HepG2 Assay for Estrogen Response Element (ERE) (AID 2282940). The note with it: HepG2 ERE cis-reporter, Attagene RNA transcript; actives raise or lower the signal. The method, boiled down:
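After a 24 h chemical treatment, RNA from reporter-transfected HepG2 cells is reverse-transcribed, PCR-amplified and fluorescently labelled. Fragments separated by capillary electrophoresis give reporter signal; DMSO serves as negative control.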

Sequence of Hepatocyte nuclear factor 6 (Homo sapiens) (Q9UBC0 whole entry, looked up, the tested form may be a part): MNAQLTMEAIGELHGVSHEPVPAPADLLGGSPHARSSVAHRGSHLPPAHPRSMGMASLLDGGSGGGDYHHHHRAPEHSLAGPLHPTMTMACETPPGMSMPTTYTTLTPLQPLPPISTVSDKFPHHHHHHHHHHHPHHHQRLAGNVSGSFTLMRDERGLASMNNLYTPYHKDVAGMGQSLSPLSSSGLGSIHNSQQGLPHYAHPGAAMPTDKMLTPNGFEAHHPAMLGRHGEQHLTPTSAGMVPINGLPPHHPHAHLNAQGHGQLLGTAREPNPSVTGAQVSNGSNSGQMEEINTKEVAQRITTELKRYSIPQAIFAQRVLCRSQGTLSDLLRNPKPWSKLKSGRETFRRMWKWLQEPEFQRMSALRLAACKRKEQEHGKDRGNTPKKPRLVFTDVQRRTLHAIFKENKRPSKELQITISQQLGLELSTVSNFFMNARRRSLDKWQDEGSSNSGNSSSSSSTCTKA
Sequence of Bile acid receptor (Homo sapiens) (Q96RI1 whole entry, looked up): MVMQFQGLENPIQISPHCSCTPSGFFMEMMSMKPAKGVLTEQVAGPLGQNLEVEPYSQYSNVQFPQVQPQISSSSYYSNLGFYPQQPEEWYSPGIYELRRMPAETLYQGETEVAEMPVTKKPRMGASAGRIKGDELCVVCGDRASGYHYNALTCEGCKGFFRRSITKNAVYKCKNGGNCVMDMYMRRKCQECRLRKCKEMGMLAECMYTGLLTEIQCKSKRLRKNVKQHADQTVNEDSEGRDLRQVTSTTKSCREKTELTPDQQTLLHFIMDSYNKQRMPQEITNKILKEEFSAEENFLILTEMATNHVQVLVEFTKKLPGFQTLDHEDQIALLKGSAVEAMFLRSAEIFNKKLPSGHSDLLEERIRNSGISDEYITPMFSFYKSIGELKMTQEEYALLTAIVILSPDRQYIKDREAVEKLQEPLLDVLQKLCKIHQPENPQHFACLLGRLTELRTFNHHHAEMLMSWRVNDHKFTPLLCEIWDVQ
Sequence of Hepatocyte nuclear factor 3-beta (Homo sapiens) (Q9Y261 whole entry, looked up): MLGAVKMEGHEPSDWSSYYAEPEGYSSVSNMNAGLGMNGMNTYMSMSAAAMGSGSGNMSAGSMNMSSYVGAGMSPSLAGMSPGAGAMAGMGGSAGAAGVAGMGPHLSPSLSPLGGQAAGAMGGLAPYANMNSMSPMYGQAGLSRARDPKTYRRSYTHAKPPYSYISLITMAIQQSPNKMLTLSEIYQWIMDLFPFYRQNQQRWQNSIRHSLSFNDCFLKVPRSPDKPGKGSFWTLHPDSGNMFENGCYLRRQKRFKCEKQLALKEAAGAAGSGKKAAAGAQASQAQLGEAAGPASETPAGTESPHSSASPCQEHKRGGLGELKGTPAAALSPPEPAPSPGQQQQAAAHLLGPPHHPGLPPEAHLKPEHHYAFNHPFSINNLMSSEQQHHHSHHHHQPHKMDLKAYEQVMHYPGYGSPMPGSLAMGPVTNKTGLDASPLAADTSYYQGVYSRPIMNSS
Sequence of Hypoxia-inducible factor 1-alpha (Homo sapiens) (Q16665 whole entry, looked up): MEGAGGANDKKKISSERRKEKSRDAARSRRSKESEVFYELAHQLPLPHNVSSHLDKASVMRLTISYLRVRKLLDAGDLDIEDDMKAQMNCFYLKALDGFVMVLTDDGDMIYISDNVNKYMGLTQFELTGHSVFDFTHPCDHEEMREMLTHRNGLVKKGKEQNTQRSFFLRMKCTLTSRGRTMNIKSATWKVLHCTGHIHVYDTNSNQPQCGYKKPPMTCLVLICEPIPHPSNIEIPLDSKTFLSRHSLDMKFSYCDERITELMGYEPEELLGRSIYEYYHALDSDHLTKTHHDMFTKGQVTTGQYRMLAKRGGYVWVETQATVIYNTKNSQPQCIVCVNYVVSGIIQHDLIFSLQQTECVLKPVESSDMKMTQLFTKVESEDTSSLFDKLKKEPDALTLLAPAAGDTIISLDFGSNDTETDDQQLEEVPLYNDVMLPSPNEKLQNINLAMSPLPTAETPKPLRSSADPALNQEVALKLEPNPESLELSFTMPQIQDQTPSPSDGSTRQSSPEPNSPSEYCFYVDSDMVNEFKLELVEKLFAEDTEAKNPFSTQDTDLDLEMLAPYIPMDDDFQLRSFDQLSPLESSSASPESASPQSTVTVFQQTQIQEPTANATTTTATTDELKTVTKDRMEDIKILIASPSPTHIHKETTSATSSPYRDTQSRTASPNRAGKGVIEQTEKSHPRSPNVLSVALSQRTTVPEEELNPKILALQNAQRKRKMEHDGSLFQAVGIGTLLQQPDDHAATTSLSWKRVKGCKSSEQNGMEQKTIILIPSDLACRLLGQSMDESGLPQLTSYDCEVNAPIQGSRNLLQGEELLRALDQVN
Sequence of Heat shock factor protein 1 (Homo sapiens) (Q00613 whole entry, looked up): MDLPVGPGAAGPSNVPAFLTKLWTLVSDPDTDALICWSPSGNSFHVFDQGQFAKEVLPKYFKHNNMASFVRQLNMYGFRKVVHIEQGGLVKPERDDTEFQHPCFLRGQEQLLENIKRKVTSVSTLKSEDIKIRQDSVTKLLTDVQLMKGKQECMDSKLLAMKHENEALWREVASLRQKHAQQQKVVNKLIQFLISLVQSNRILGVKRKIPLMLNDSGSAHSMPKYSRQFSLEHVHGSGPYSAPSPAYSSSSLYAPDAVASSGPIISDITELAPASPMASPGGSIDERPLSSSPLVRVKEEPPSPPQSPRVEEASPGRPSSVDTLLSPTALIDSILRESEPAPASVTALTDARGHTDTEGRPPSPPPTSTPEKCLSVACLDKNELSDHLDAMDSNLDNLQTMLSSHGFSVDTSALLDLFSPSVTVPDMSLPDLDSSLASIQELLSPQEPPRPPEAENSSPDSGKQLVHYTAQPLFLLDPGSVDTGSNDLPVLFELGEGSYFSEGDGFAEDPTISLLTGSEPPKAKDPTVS

In the case of `CC(C)=CCC/C(C)=C\CO`, the result in assay [1], in [2], in assay [3], in assay [4], in assay [5] and in assay [6] was inactive. Moreover, the call in [7], in assay [8], in assay [9], in assay [10], in assay [11] and in [12] was inactive. The outcome in assay [13], in assay [14] and in [15] was inactive.
Regarding `CCN(C(=O)c1cc(C)cc(OC[C@H](C)Nc2ccncc2)c1)C(C)C`, the result in assay [1], in assay [2], in [3], in assay [4], in assay [5] and in assay [6] was inactive. Moreover, the outcome in assay [7], in [8], in assay [9], in assay [11], in assay [12] and in assay [13] was inactive. Moreover, the outcome in assay [16], in assay [14], in assay [17], in assay [15] and in assay [18] was inactive. Further, the AC50 in assay [10] is 42 µM (active).
As for `CCCCC(CC)COC(=O)c1ccc(C(=O)OCC(CC)CCCC)cc1` (stereo unspecified), the result in [1], in assay [2], in [3], in assay [4], in assay [5] and in assay [6] was inactive. The outcome in assay [7], in [8], in assay [9], in assay [10], in assay [19] and in assay [12] was inactive. Further, the compound was classed as inactive in assay [16], in assay [14], in [17] and in assay [15].
`CC[C@H]1CC[C@H](NCc2cc3c(cc2OC)[C@H]2C[C@H]2C(=O)N3C)[C@H](c2ccccc2)N1`: the outcome in assay [1], in assay [2], in [4], in [20], in [6] and in assay [8] was inactive. The compound was called inactive in assay [9], in assay [12], in assay [16] and in assay [14]. Further, the AC50 in assay [3] was 71.3 µM (active); in assay [5], 100 µM (active); in [7], 100 µM (active); in assay [11], 69 µM (active); in assay [19], 80.9 µM (active); in assay [17] it was 71.5 µM (active). Moreover, the AC50 in [15] is 114 µM (active).

(Values after PubChem BioAssay (EPA / NIEHS).)
